NPC1 prom act – NPC1 promoter activation; Huh7 NPC1 promoter luciferase reporter, 24 h; Potency, µM (highest dose often 9.22 µM), inactives show top-dose activation, actives largely listed as activators; 320,000 tested, 2.4% active; note: % of control where 0% means no effect; nearly all actives have a fitted effect of over 60% in size
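Quantitative HTS used a cell-based reporter: Huh7 cells stably bearing the NPC1 promoter upstream of luciferase were treated with compounds for 24 h, and promoter activation was read as luminescence.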
Rab9 prom act – activates the Rab9 promoter; Potency, µM (highest dose often 9.22 µM), inactives show at the top dose activation, negative = inhibition, usual class: activators; Huh7 Rab9 promoter-luciferase reporter, luminescence, 24 h; AID 485297; 320,000 tested, 2.8% active; note: % of control where 0% means no effect; nearly all actives have a fitted effect of over 60% in size
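Cell-based reporter: Huh7 stable for Rab9 promoter-driven luciferase, plated in reduced-serum medium with 10% FBS at 1500 cells/well, compound-treated 24 h at 37 °C, luminescence read after 10 min reagent.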
ELG1 genotoxic – induces genotoxicity in HEK293T cells with luciferase-tagged ELG1; Potency, µM (highest dose often 46 µM), without a hit: top-dose activity change, positive = activation, most hits filed as activators; 330,000 tested, 1.3% active; HEK293T ELG1-luciferase reporter, luminescence, 16 h; note: % of control where 0% means no effect; nearly all actives have a fitted effect of over 60% in size
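Luminescence read-out: rising ELG1-luciferase signal, reflecting elevated ELG1 protein under genetic stress, flags genotoxic compounds. Cells were treated for 16 hr at 37 °C before ONE-Glo detection.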
SMN2 splice up – enhancers of SMN2 splice variant expression; HEK293 SMN2-luciferase splicing reporter, luminescence, 30-36 h; Potency, µM (titrated, usually from 46.1 µM), without a hit: at the highest dose activity change, positive = activation, actives largely listed as activators; 210,000 tested, 2.8% active; AID 1458; note: % of control where 0% means no effect; nearly all actives have a fitted effect of over 55% in size
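HEK293 cells carry an SMN2 […]–luciferase reporter in which exon 7 inclusion puts luciferase in frame. Cells were plated 10-12 h before compound addition, then incubated 30-36 h at 37C. ONE-Glo luminescence was read; sodium butyrate at 4.5 mM final served as control.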
FLuc modulator – inhibits or activates purified firefly luciferase, miR-21 counter-screen; P08659; purified FLuc, Km substrates, luminescence inhibition; Potency, µM (doses to about 57.5 µM), without a hit: top-dose activity change, negative = inhibition, usual class: inhibitors; 360,000 tested, 6.9% active; AID 588342;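 note: plate controls were vehicle for no effect and reference inhibitor for full effect; nearly all actives have a fitted effect of over 55% in size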
Target sequence (P08659 whole entry, looked up): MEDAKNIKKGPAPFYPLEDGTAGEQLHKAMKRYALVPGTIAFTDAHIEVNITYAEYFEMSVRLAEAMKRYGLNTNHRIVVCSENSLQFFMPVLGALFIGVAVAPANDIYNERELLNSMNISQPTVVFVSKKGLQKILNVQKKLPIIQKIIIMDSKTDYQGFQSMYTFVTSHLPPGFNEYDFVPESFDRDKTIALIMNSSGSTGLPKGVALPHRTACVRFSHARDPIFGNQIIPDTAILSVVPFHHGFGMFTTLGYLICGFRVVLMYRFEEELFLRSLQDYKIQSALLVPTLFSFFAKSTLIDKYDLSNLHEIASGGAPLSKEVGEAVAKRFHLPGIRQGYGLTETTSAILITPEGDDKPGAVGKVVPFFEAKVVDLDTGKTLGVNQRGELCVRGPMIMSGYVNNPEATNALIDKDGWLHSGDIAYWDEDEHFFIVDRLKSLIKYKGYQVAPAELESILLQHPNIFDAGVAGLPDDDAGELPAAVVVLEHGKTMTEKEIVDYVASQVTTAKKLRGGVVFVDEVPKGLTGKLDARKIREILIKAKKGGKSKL
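Purified P. pyralis luciferase, 10 nM final, with Km-level 10 uM D-luciferin and 10 uM ATP in 50 mM Tris acetate pH 7.5, 10 mM Mg acetate, 0.01% Tween-20, 0.05% BSA; 6-point qHTS titration about 60 µM downward; luminescence read.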
Luc counter – Kinase-Glo luciferase inhibition (counter-screen) | Q27757 | Kinase-Glo luciferase, ATP luminescence, 8 min | Potency, µM (series often up to 38.3 µM), without a hit: at the highest dose activity change, negative = inhibition, hits mostly inhibitors | 200,000 tested, 0.28% active | AID 1379; note: % is set by controls: 0 for no effect and ±100 for the full control effect; nearly all actives have a fitted effect of over 60% in size
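Luminescence was the read-out, taken after 8-minute incubation at ambient temperature. Luciferase turned over luciferin with 10 uM ATP in imidazole pH 7.2 buffer containing KCl, MgCl2, Tween 20 and BSA.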
* = called active by the depositor; u = inconclusive; x = no result given; [ ] = remark or other dose. The list is not random: actives were taken first. Their share in the collection is about 7.5%. Calls come from the whole dose curve; as a rule, active = well fitted curve in the direction sought with a large enough effect; inconclusive = small, poorly fitted or top-dose-only effect, or another doubt; inactive = no such curve, though single readings can be large; an effect the other way counts as inactive or inconclusive. Potency is the fitted concentration of half-maximal effect.

SMILES	NPC1 prom act	Rab9 prom act	ELG1 genotoxic	SMN2 splice up	FLuc modulator	Luc counter
COc1ccc(CNC(=O)CCc2c(C)c3ccc(OC)c(C)c3oc2=O)cc1OC	x	x	x	-1.2%	0.0%	x
CCCOc1ccc(C(=O)Nc2cccnc2)cc1	2.82µM*	u	10.3µM*	x	10.7µM*	x
O=C(N/N=C/c1ccoc1)c1cc(Br)ccc1O	-0.1%	2.6%	9.9%	x	3.01µM*	x
O=C(Nc1ccc2ccccc2c1)c1cccc(F)c1	1.26µM*	0.708µM*	u	x	2.13µM*	x
Oc1[nH]c2ccccc2c1N=Nc1ccc(F)cc1	23.0%	u	u	-12.2%[1.84 µM]	4.78µM*	-5.3%
CC(=O)N1CCc2c(sc3c2c(=O)n(Cc2ccccc2)c(=O)n3Cc2ccccc2Cl)C1	x	x	x	0.1%	1.0%	x
CC(=O)N1c2ccccc2CC1C(=O)N1CCN(c2ccccc2)CC1 (stereo not drawn)	x	x	x	x	2.6%	x
COc1ccc(C2=NN(S(C)(=O)=O)C(c3cccs3)C2)cc1 (stereo not drawn)	3.55µM*	0.891µM*	u	x	10.7µM*	-26.7%
O=C(Cc1ccccc1)NC1CC(=O)N(c2ccc3c(c2)OCCO3)C1 (stereo not drawn)	x	x	x	x	-0.7%	x
Cc1cc(C(=O)COC(=O)c2cccc(S(=O)(=O)N(C)C)c2)c(C)n1CC1CCCO1 (stereo not drawn)	u	3.55µM*	10.1%	x	0.953µM*	x
O=C(NCc1ccco1)c1cc(-c2cccs2)on1	3.16µM*	2.82µM*	u	u	10.7µM*	-3.6%
Cc1ccc(C(=O)O/N=C(\N)c2ccccn2)cc1C	0.316µM*	0.501µM*	0.326µM*	x	0.0953µM*	x
Cc1ccc2nc(-c3cccc(NC(=O)c4ccc(Br)o4)c3)oc2c1	x	x	x	16.3%	2.69µM*	x
Cc1cc(C)c(NC(=O)CCN2CCCCC2)c(C)c1	x	x	x	9.5%	-0.1%	x
N/C(=N\OC(=O)c1ccco1)c1cccnc1	6.8%	-1.6%	u	7.4%	u	-7.5%
COc1ccc(NC(=O)CSc2nnnn2-c2ccc(OC)cc2)cc1	7.7%	-1.6%	1.9%	-3.0%	-0.4%	-4.5%
O=C(CCS(=O)(=O)c1ccc(Br)s1)Nc1c(F)cccc1F	x	x	x	-9.7%	-7.5%	x
Cc1ncoc1C(=O)Nc1ccc2c(c1)OCCO2	3.16µM*	2.51µM*	u	15.8µM*	12µM*	u
COc1cc2c(cc1NC(=O)c1ccccc1F)CCCC2	7.0%	u	u	22.4µM*	10.7µM*	-1.5%
CC1=NN(c2ccccc2)C(=O)/C1=C/c1ccc(Cl)cc1	0.1%	0.1%	-6.0%	x	u	x
Cc1ccc(C(=O)O)cc1NC(=S)NC(=O)c1ccc(-c2ccc(Cl)cc2)o1	-1.5%	-2.3%	2.5%	x	u	x
Clc1ccc2nc(-c3ccccc3)[nH]c2c1	x	x	x	x	x	11.2µM*
CCc1ccc(C(=O)CSc2nnc(C3CC3)n2C2CC2)cc1	15.7%	26.4%	11.9%	x	x	x
CNC(=O)c1c(NC(=O)/C=C/c2ccccc2Cl)sc2c1CCC2	x	x	x	x	9.53µM*	x
COc1cccc(-c2nnc(NC(C)=O)o2)c1	-0.8%	5.3%	3.5%	x	-18.6%	x
SMILES	NPC1 prom act	Rab9 prom act	ELG1 genotoxic	SMN2 splice up	FLuc modulator	Luc counter
Cc1ccc(-c2nnc(Nc3ccc(O)cc3)c3ccccc23)cc1S(=O)(=O)NC(C)(C)CO	x	x	x	3.3%	19µM*	x
C=C(C)CSc1nc2sc3c(c2c(=O)n1-c1ccccc1)CC(C(C)C)OC3 (stereo not drawn)	x	x	x	-2.2%	-4.2%	x
COc1ccc2c(c1)c1c(c(=O)n(-c3ccccc3C)c(=O)n1Cc1c(F)cccc1Cl)n2C	x	x	x	x	1.3%	x
CCOC(=O)c1c(C)oc2ccc(N(C(=O)Oc3ccccc3)S(=O)(=O)c3ccc(CC)cc3)cc12	x	x	x	-29.9%	-5.3%	x
COc1ccc(N2CCN(S(=O)(=O)CCNC(=O)c3ccc(OC(C)C)cc3)CC2)cc1	x	x	x	x	-1.2%	x
CC(C)C(=O)Nc1cccc(C(=O)Nc2nnc(CC(C)(C)C)s2)c1	x	x	x	-17.4%	u	x
COc1ccc(NC(=O)c2ccco2)cc1NC(=O)c1c(OC)cccc1OC	-0.4%	5.1%	1.2%	2.8%	15.1µM*	x
C/C(=N/NC(=O)c1ccc2c(c1)OCO2)c1ccc(Br)s1	u	3.55µM*	u	x	0.2%	x
CCOc1ccc(C(=O)Nc2c(C(=O)Nc3ccccc3OC)oc3ccccc23)cc1OCC	x	x	x	9.1%	u	x
Oc1ccc2c(c1)oc1cc(O)ccc12	-1.5%	0.1%	10.9%	u	19µM*	1.6%
CSc1ccc(/C=C/C(=O)Nc2ccccc2)cc1	0.316µM*	0.316µM*	-4.0%	3.16µM*	0.239µM*	12.6µM*
Cc1cc(C)c(C)c(OCC(=O)O/N=C(\N)c2ccncc2)c1	0.4%	-1.5%	-5.3%	x	0.1%	x
Cc1cc(Oc2c(C(F)(F)F)oc3c(CN4CCC(C)CC4)c(O)ccc3c2=O)cc(C)c1Cl	x	x	x	0.0%	-0.6%	x
C/C=C/c1ccc(OC(C)=O)c(OC)c1	-1.2%	0.8%	1.0%	-28.7%	-3.0%	-3.3%
O=C(Nc1ccc(Br)cc1)c1ccco1	u	3.16µM*	7.08µM*	11.2µM*	13.5µM*	-3.7%
Cc1ccc(C(=O)Nc2nc(-c3ccccn3)cs2)s1	28.1%	-1.8%	14.6µM*	x	6.75µM*	x
Cc1ccc(NC(=O)COc2cccc(/C=C3\SC(=S)N(CCC(=O)O)C3=O)c2)cc1Cl	16.1%	u	9.6%	x	u	x
N/C(=N\OCc1ccc([N+](=O)[O-])cc1)c1ccccn1	u	u	0.082µM*	0.794µM*	0.379µM*	10µM*
Cc1ccc2nc(-c3cc(N)cc(N)c3)oc2c1	u	u	7.0%	u	0.379µM*	u
O=C(/C=C/c1ccncc1)c1ccc2c(c1)OCCO2	0.6%	-3.1%	11.1%	x	12µM*	-9.1%
CCOc1ccccc1-c1ccc(C(=O)O)s1	x	x	x	x	x	4.1%[39.9 µM]
COc1cc(C(=O)Nc2nc3c(s2)Cc2c(Br)ccc(OC)c2-3)cc(OC)c1OC	x	x	x	1.4%	-6.6%	x
CN1CCN(C2(CNC(=O)c3ccc([N+](=O)[O-])cc3)CCCCC2)CC1	x	x	x	x	-6.2%	x
O=C(Nc1ccc(Nc2ccccc2)cc1)c1ccco1	u	0.562µM*	9.2µM*	12.6µM*	7.57µM*	0.4%
CCOc1ccc(C(=O)c2cn(CC(=O)Nc3ccc(F)c(F)c3)c3cc4c(cc3c2=O)OCCO4)cc1	x	x	x	-12.2%	-2.0%	x

Source: PubChem
